PubChem BioAssay (Tox21)
Results filed as inconclusive are left out. Values without a mark were called inactive. Unless noted, calls come from the whole dose curve.
% is set by controls: 0 for no effect and ±100 for the full control effect.

Test: p53 small molecule agonists, cell-based qHTS assay with rat liver microsomes: qHTS cell viability counter screen (AID 1963580); note: nearly all actives have a fitted effect of over 45% in size
Details: p53RE-bla HCT-116 + rat microsomes, ATP viability, 16 h; series mostly up to 66 µM; activity change, negative = cytotoxicity: at the top concentration
In short: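 Counter screen for cytotoxicity under metabolic activation: rat liver microsomes and NADPH, 0.5 mg/mL final each, added with compounds to p53RE-bla HCT-116 cells; 16 h at 37 C, then ATP luminescence read.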
With CCCCC(CC)COC(=O)OOC(C)(C)C (stereo not drawn) the “activity change, negative = cytotoxicity” value was 14.9%.
In the case of CCOP(=O)(OCC)O/C(=C/Cl)c1ccc(Cl)cc1Cl, the “activity change, negative = cytotoxicity” value was 3.5%.
For CNNC, the “activity change, negative = cytotoxicity” value was 1.11%.
For C=C(Cl)CSC(=S)N(CC)CC, the “activity change, negative = cytotoxicity” value was -18.6%.
In the case of O=C(CBr)Nc1ccc(Cl)cc1C(=O)c1ccccc1F, the “activity change, negative = cytotoxicity” value was 15.5% [at 30.3 µM].
With Nc1ccc(Cl)cc1C(=O)c1ccccc1F the “activity change, negative = cytotoxicity” value was 11.4% [at 30.3 µM].
With C[C@]12C=CC(=O)C=C1CC[C@@H]1[C@@H]2CC[C@@]2(C)[C@H]1CC[C@]2(C)O the “activity change, negative = cytotoxicity” value was 5.32% [at 30.3 µM].
With CCCCCCCCCCCCCN1CC(C)OC(C)C1 (stereo not drawn) the “activity change, negative = cytotoxicity” value was 1.32%.
In the case of CCN(CC)c1c([N+](=O)[O-])cc(C(F)(F)F)c(N)c1[N+](=O)[O-], the “activity change, negative = cytotoxicity” value was -11.5%.
With Cc1cccc(OP(=O)(Oc2cccc(C)c2)Oc2cccc(C)c2)c1 the “activity change, negative = cytotoxicity” value was -11.9%.
With O=C(Nc1ccc2[nH]ccc2c1)c1cc2cc(F)ccc2n1Cc1cccc(F)c1 the “activity change, negative = cytotoxicity” value was -13.8%.
With CSc1ccc(C(=O)C(C)(C)N2CCOCC2)cc1 the “activity change, negative = cytotoxicity” value was -0.648%.
With COP(=S)(OC)Oc1c(Cl)cc(C)cc1Cl the “activity change, negative = cytotoxicity” value was -6.23%.

Test: p53 small molecule agonists, cell-based qHTS assay: qHTS cell viability counter screen (AID 1963581); note: nearly all actives have a fitted effect of over 45% in size
Details: p53RE-bla HCT-116 viability, ATP luminescence, 16 h; series mostly up to 66 µM; activity change, negative = cytotoxicity: at the top concentration
In short: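 Cytotoxicity read-out: ATP-based luminescence (CellTiter-Glo, 30 min RT) measured in the same wells as the p53 reporter assay, HCT-116 p53RE-bla cells, 16 h compound exposure at 37 C.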
In the case of CCN(CC)C(=O)N[C@@H]1C=C2c3cccc4[nH]cc(c34)C[C@@H]2N(C)C1, the “activity change, negative = cytotoxicity” value was 0.836% [at 30.3 µM].
With O=[N+]([O-])c1ccc2c3c(cccc13)CC2 the “activity change, negative = cytotoxicity” value was -20.5%.
For CCCN(CCC)C(=O)Cc1c(-c2ccc(Cl)cc2)nc2ccc(Cl)cn12, the “activity change, negative = cytotoxicity” value was -3.67% [at 30.3 µM].
For CC(C)[C@H](C(=O)O[C@H](C#N)c1cccc(Oc2ccccc2)c1)c1ccc(Cl)cc1, the “activity change, negative = cytotoxicity” value was -2.58%.
With CCC(C(N)=O)N1CCCC1=O (stereo not drawn) the “activity change, negative = cytotoxicity” value was 0.761% [at 30.3 µM].
For CCOC(=O)C(Cl)Cc1cc(-n2nc(C)n(C(F)F)c2=O)c(F)cc1Cl (stereo not drawn), the “activity change, negative = cytotoxicity” value was -9.59%.
In the case of Oc1ccc2ccc3cccc4ccc1c2c34, the “activity change, negative = cytotoxicity” value was 14.1%.
With COP(=O)(OC)O/C(=C\Cl)c1cc(Cl)c(Cl)cc1Cl the “activity change, negative = cytotoxicity” value was 0.87%.
With CS(=O)(=O)c1ccc(C(=O)C2C(=O)CCCC2=O)c(Cl)c1COCC(F)(F)F the “activity change, negative = cytotoxicity” value was 1.15%.
For O=C(N/N=C/c1ccc([N+](=O)[O-])o1)c1cc([N+](=O)[O-])cc([N+](=O)[O-])c1O, the “activity change, negative = cytotoxicity” value was -13.3% [at 30.3 µM].
For COC(=O)C(C)N(C(=O)c1ccco1)c1c(C)cccc1C (stereo not drawn), the “activity change, negative = cytotoxicity” value was 27.3%.
With COc1cnc(OC)n2nc(NS(=O)(=O)c3c(OCC(F)F)cccc3C(F)(F)F)nc12 the “activity change, negative = cytotoxicity” value was 13%.
In the case of COC1=CC(=O)O[C@@H](CCc2ccccc2)C1, the “activity change, negative = cytotoxicity” value was 0%.
In the case of ClC(Cl)C(Cl)Cl, the “activity change, negative = cytotoxicity” value was 7.41%.
With CCCCCCCC(=O)Cl the “activity change, negative = cytotoxicity” value was -6.78%.
For CCCCCCCCCCCCN(C)C, the “activity change, negative = cytotoxicity” value was -7.07%.
For Cc1cccc2sc3nncn3c12, the “activity change, negative = cytotoxicity” value was 12.2%.
For CCCCC(CC)COC(=O)OOC(C)(C)C (stereo not drawn), the “activity change, negative = cytotoxicity” value was 3%.
In the case of CCOP(=O)(OCC)O/C(=C/Cl)c1ccc(Cl)cc1Cl, the “activity change, negative = cytotoxicity” value was 0.953%.
In the case of CNNC, the “activity change, negative = cytotoxicity” value was 3.94%.
With C=C(Cl)CSC(=S)N(CC)CC the “activity change, negative = cytotoxicity” value was 4.6%.
For COc1ccc(C=O)cc1O, the “activity change, negative = cytotoxicity” value was -2.77%.
For COc1cc(CC(C)N)c(OC)cc1Br (stereo not drawn), the “activity change, negative = cytotoxicity” value was 2.31%.
For N#CCCl, the “activity change, negative = cytotoxicity” value was -24.1%.
For CCCCCCCCCCCCCN1CC(C)OC(C)C1 (stereo not drawn), the “activity change, negative = cytotoxicity” value was -16.1%.
In the case of Cc1cccc(OP(=O)(Oc2cccc(C)c2)Oc2cccc(C)c2)c1, the “activity change, negative = cytotoxicity” value was 11.4%.
For CSc1ccc(C(=O)C(C)(C)N2CCOCC2)cc1, the “activity change, negative = cytotoxicity” value was 3.7%.
In the case of NC1=NC(=O)C(c2ccccc2)O1 (stereo not drawn), the “activity change, negative = cytotoxicity” value was 0.5% [at 30.3 µM].
For COP(=S)(OC)Oc1c(Cl)cc(C)cc1Cl, the “activity change, negative = cytotoxicity” value was 6.91%.

Test: p53 small molecule agonists, cell-based qHTS assay (AID 1963582; active = well fitted activation curve with a large enough effect in the signal ratio in the repeat runs, not every such curve was filed as active; the % refers to the signal ratio)
Details: HCT-116 p53RE-bla reporter, beta-lactamase FRET ratio, 16 h; series mostly up to 66 µM; activation: at the top concentration
In short: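 Fluorescence intensity read-out of a beta-lactamase reporter under a p53 response element. Cells were exposed to DMSO-dissolved compounds for 16 h at 37 C, then developed with FRET substrate for 2 h at RT.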
For CCN(CC)C(=O)N[C@@H]1C=C2c3cccc4[nH]cc(c34)C[C@@H]2N(C)C1, the “activation” value was 0.0137% [at 30.3 µM].
With O=[N+]([O-])c1ccc2c3c(cccc13)CC2 the “activation” value was 4.78%.
In the case of Oc1ccc2ccc3cccc4ccc1c2c34, the “activation” value was 5.97%.
For COP(=O)(OC)O/C(=C\Cl)c1cc(Cl)c(Cl)cc1Cl, the “activation” value was -1.74%.
In the case of CS(=O)(=O)c1ccc(C(=O)C2C(=O)CCCC2=O)c(Cl)c1COCC(F)(F)F, the “activation” value was -0.897%.
In the case of O=C(N/N=C/c1ccc([N+](=O)[O-])o1)c1cc([N+](=O)[O-])cc([N+](=O)[O-])c1O, the “activation” value was -10.6% [at 30.3 µM].
With CCCCC(=O)Cl the “activation” value was -3.83%.
For COc1cnc(OC)n2nc(NS(=O)(=O)c3c(OCC(F)F)cccc3C(F)(F)F)nc12, the “activation” value was -0.703%.
For O=C1C(Cl)C(CCl)CN1c1cccc(C(F)(F)F)c1 (stereo not drawn), the “activation” value was -0.421%.
For ClC(Cl)C(Cl)Cl, the “activation” value was 0.88%.
In the case of O=[N+]([O-])c1cc([N+](=O)[O-])c2ccccc2c1, the “activation” value was 0.781%.
With CCCCCCCCCCCCN(C)C the “activation” value was 2.01%.
For C=CC[C@]1(O)CC[C@H]2[C@@H]3CCC4=CC(=O)CCC4=C3C=C[C@@]21C, the “activation” value was -3.55% [at 30.3 µM].
With Cc1cccc2sc3nncn3c12 the “activation” value was 0.224%.
For CCCCC(CC)COC(=O)OOC(C)(C)C (stereo not drawn), the “activation” value was 2.92%.
In the case of CNNC, the “activation” value was -3.09%.
With C=C(Cl)CSC(=S)N(CC)CC the “activation” value was 1.8%.
With C[C@]12C=CC(=O)C=C1CC[C@@H]1[C@@H]2CC[C@@]2(C)[C@H]1CC[C@]2(C)O the “activation” value was 0.171% [at 30.3 µM].
With COc1cc(CC(C)N)c(OC)cc1Br (stereo not drawn) the “activation” value was 0.118%.
In the case of N#CCCl, the “activation” value was -7.47%.
In the case of CCCCCCCCCCCCCN1CC(C)OC(C)C1 (stereo not drawn), the “activation” value was -1.73%.
With CCN(CC)c1c([N+](=O)[O-])cc(C(F)(F)F)c(N)c1[N+](=O)[O-] the “activation” value was -1.59%.
In the case of Cc1cccc(OP(=O)(Oc2cccc(C)c2)Oc2cccc(C)c2)c1, the “activation” value was -5.17%.
In the case of CSc1ccc(C(=O)C(C)(C)N2CCOCC2)cc1, the “activation” value was -2.41%.
In the case of NC1=NC(=O)C(c2ccccc2)O1 (stereo not drawn), the “activation” value was -0.301% [at 30.3 µM].
With COP(=S)(OC)Oc1c(Cl)cc(C)cc1Cl the “activation” value was -1.72%.
